Assay [1] can be described thus: qHTS of pediatric cancer cell lines to identify multiple opportunities for drug repurposing: Primary screen for Saos-2 cells (AID 1347097). Also: nearly all actives have a fitted effect of over 40% in size. The essentials:
(§1)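 Readout: CellTiter-Glo luminescence, 48 h treatment. Controls DMSO (neutral) and bortezomib 2.3 µM final (positive). Potency and efficacy taken from primary-screen concentration-response curves.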

Assay [2] is described as follows: qHTS of pediatric cancer cell lines to identify multiple opportunities for drug repurposing: Primary screen for SK-N-SH cells (AID 1347098). Also: nearly all actives have a fitted effect of over 65% in size. The procedure, abridged:
(§2)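 Cells (500-1,000/well) rested 5 h, then received compounds for 48 h; metabolically active cells were measured by CellTiter-Glo luminescence. Final concentrations spanned up to 46 µM (MIPE, 11-point) or 0.59 nM-46 µM (NPC, 8-point) in primary screens, 11-point in follow-ups.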
(Quantitative high-throughput screening tests each substance at several concentrations.)

Assay [3] in a line: qHTS of pediatric cancer cell lines to identify multiple opportunities for drug repurposing: Primary screen for NB1643 cells (AID 1347099). Also: nearly all actives have a fitted effect of over 50% in size. The essentials: as §1
Assay [4] in a line: qHTS of pediatric cancer cell lines to identify multiple opportunities for drug repurposing: Primary screen for LAN-5 cells (AID 1347100). The procedure, abridged:
(§3)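 Cells (500-1,000/well) in growth media were settled 5 h at 37 degrees C, then given compounds for 48 h. Viability was read as CellTiter-Glo luminescence. Primary runs used MIPE at 11 points (0.78 nM-46 µM) and NPC at 8 points (0.59 nM-46 µM); follow-ups used 11 points.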

Assay [5] can be described thus: qHTS of pediatric cancer cell lines to identify multiple opportunities for drug repurposing: Primary screen for Rh18 cells (AID 1347102). Also: nearly all actives have a fitted effect of over 65% in size. The procedure, abridged: as §3
Assay [6] in a line: qHTS of pediatric cancer cell lines to identify multiple opportunities for drug repurposing: Primary screen for RD cells (AID 1347104). Also: nearly all actives have a fitted effect of over 55% in size. The procedure, abridged: as §1
A short description of assay [7]: qHTS of pediatric cancer cell lines to identify multiple opportunities for drug repurposing: Primary screen for MG 63 (6-TG R) cells (AID 1347105). Also: nearly all actives have a fitted effect of over 50% in size. The essentials: as §1
Assay [8] is described as follows: qHTS of pediatric cancer cell lines to identify multiple opportunities for drug repurposing: Primary screen for control Hh wild type fibroblast cells (AID 1347106). Also: nearly all actives have a fitted effect of over 55% in size. The essentials:
as §3

Assay [9] can be described thus: qHTS of pediatric cancer cell lines to identify multiple opportunities for drug repurposing: Primary screen for Rh30 cells (AID 1347107). Also: nearly all actives have a fitted effect of over 75% in size. The essentials: as §3
A short description of assay [10]: qHTS of pediatric cancer cell lines to identify multiple opportunities for drug repurposing: Primary screen for Rh41 cells (AID 1347108). Also: nearly all actives have a fitted effect of over 70% in size. The procedure, abridged:
as §1

Assay [11] can be described thus: qHTS of pediatric cancer cell lines to identify multiple opportunities for drug repurposing: Confirmatory screen for NB1643 cells (AID 1347109). Also: nearly all actives have a fitted effect of over 45% in size. The procedure, abridged: as §3
Assay [12] is described as follows: qHTS of pediatric cancer cell lines to identify multiple opportunities for drug repurposing: Confirmatory screen for A673 cells (AID 1347110).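 Also: cells exposed to compound for 48 h before the viability read; nearly all actives have a fitted effect of over 65% in size.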 The essentials: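 Cells plated at 500-1,000/well were treated five hours later with multi-point dilutions up to 46 µM final. After two days, CellTiter-Glo was added and luminescence read.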
Assay [13] can be described thus: qHTS of pediatric cancer cell lines to identify multiple opportunities for drug repurposing: Confirmatory screen for SK-N-MC cells (AID 1347111).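 Also: cells exposed to compound for 48 h before the readout; nearly all actives have a fitted effect of over 70% in size.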 The procedure, abridged: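 Metabolically active cells were quantified by ATP-dependent luminescence (CellTiter-Glo, 15 min at room temperature) following 48 h treatment. Cells had been plated at 500-1,000 per well and settled for 5 h beforehand.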

Assay [14] can be described thus: qHTS of pediatric cancer cell lines to identify multiple opportunities for drug repurposing: Confirmatory screen for LAN-5 cells (AID 1347113). Also: nearly all actives have a fitted effect of over 65% in size. The procedure, abridged:
as §3

The nature of assay [15]: qHTS of pediatric cancer cell lines to identify multiple opportunities for drug repurposing: Confirmatory screen for DAOY cells (AID 1347114). Also: nearly all actives have a fitted effect of over 65% in size. The essentials: (§4)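 Viability measured as metabolically active cells via CellTiter-Glo luminescence following 48 hours of compound exposure, 11-point dilutions in confirmatory testing. 500-1,000 cells/well plated 5 hours before dosing; controls were DMSO and 2.3 µM bortezomib.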

The nature of assay [16]: qHTS of pediatric cancer cell lines to identify multiple opportunities for drug repurposing: Confirmatory screen for SJ-GBM2 cells (AID 1347116). Also: nearly all actives have a fitted effect of over 60% in size. The procedure, abridged:
as §4

Assay [17] can be described thus: qHTS of pediatric cancer cell lines to identify multiple opportunities for drug repurposing: Primary screen for OHS-50 cells (AID 1347103). Also: nearly all actives have a fitted effect of over 40% in size. The procedure, abridged:
as §2

The nature of assay [18]: qHTS of pediatric cancer cell lines to identify multiple opportunities for drug repurposing: Primary screen for BT-12 cells (AID 1347101). Also: nearly all actives have a fitted effect of over 25% in size. The procedure, abridged:
as §2

A short description of assay [19]: qHTS of pediatric cancer cell lines to identify multiple opportunities for drug repurposing: Confirmatory screen for BT-12 cells (AID 1347112). Also: nearly all actives have a fitted effect of over 55% in size. The procedure, abridged:
as §3

The nature of assay [20]: qHTS of pediatric cancer cell lines to identify multiple opportunities for drug repurposing: Confirmatory screen for NB-EBc1 cells (AID 1347115).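 Also: cells exposed to compound for 48 h before the viability read; nearly all actives have a fitted effect of over 45% in size.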 The essentials:
as §3

Our source for the Potency values is PubChem BioAssay (NCATS).

Records with an inconclusive call do not appear. Activity calls are given as the source filed them. Calls follow the shape of the dose curve; as a rule, active = well fitted curve in the direction sought with a large enough effect; inconclusive = small, poorly fitted or top-dose-only effect, or another doubt; inactive = no such curve, though single readings can be large; an effect the other way counts as inactive or inconclusive.
Potency is read from the fitted curve at half-maximal effect.

With `CCn1cc(-c2ccnc3[nH]c(-c4cccc(CN(C)C)c4)cc23)c(-c2ccc(NC(=O)N(C)C)cc2)n1`, the Potency in assay [1] was 3.72 µM (active); in [2], 3.04 µM (active); in assay [3], 3.32 µM (active); in [4], 0.0264 µM (active); in [5], 16.6 µM (active); in [6], 10.5 µM (active). The Potency is 4.69 µM (active) in [7]; 20.9 µM (active) in [8]; 14.8 µM (active) in assay [9]; 5.9 µM (active) in assay [10]; 3.69 µM (active) in assay [11]; 1.85 µM (active) in assay [12]. Further, the Potency is 0.0657 µM (active) in [13], 6.57 µM (active) in [14], 18.5 µM (active) in assay [15] and 0.928 µM (active) in assay [16].

As for `Cc1ccc(S(=O)(=O)Nc2cc(Cl)ccc2C(=O)Nc2nc(-c3ccccc3)cs2)cc1`, the Potency in assay [1] was 14.8 µM (active); in assay [3], 3.72 µM (active); in assay [4], 9.35 µM (active); in assay [17] it was 8.63 µM (active); in [6], 10.5 µM (active); in assay [7], 9.35 µM (active). For the same molecule, the Potency in assay [10] is 18.7 µM (active). Moreover, the Potency entry in assay [2], in [5], in assay [8] and in assay [9] was “inactive” in each case.

Regarding `Nc1ncnc2c1c(-c1cnc3[nH]ccc3c1)nn2C1CCCC1`, the Potency in [1] was 0.935 µM (active); in assay [2], 2.15 µM (active); in assay [3], 5.9 µM (active); in assay [4], 1.05 µM (active); in assay [18], 1.37 µM (active); in assay [5] it was 0.526 µM (active). The Potency in [6] is 1.87 µM (active); in assay [7], 0.118 µM (active); in [8], 1.32 µM (active); in assay [9], 2.09 µM (active); in assay [10], 0.935 µM (active); in assay [11], 8.27 µM (active). Moreover, the Potency in [12] is 3.69 µM (active); in [13] it was 1.65 µM (active); in [19], 3.69 µM (active); in assay [14], 1.47 µM (active); in assay [20], 10.4 µM (active); in assay [16], 2.33 µM (active).

As to `CNC(=O)c1ccc(N2C(=S)N(c3cnc(C#N)c(C(F)(F)F)c3)C(=O)C23CCC3)cc1F`, the Potency entry in assay [1], in [11], in [12], in [13], in assay [19] and in [14] was “inactive” in each case. The Potency result in assay [15], in [20] and in assay [16] was “inactive” throughout. The Potency in assay [2] is 1.21 µM (active); in assay [3], 3.32 µM (active); in assay [4] it was 8.33 µM (active); in [18], 19.3 µM (active); in [5], 14.8 µM (active); in assay [6], 5.9 µM (active). Besides, the Potency is 2.35 µM (active) in [7], 3.72 µM (active) in assay [8], 1.66 µM (active) in assay [9] and 1.48 µM (active) in assay [10].

On to `Cc1nc(N)ncc1-c1nc(N2CCOCC2)c2sc(C(C)(C)O)cc2n1`, for which the Potency was 0.833 µM (active) in assay [1]; 1.21 µM (active) in [2]; 0.469 µM (active) in assay [3]; 1.32 µM (active) in [4]; 1.18 µM (active) in assay [5]; 0.0685 µM (active) in [17]. For the same molecule, the Potency in [6] is 1.48 µM (active); in assay [7] it was 0.296 µM (active); in assay [10], 1.87 µM (active); in [11], 1.65 µM (active); in assay [13], 0.293 µM (active); in [14], 1.47 µM (active).

Turning to `C=CC(=O)N1CCC[C@@H](n2nc(-c3ccc(Oc4ccccc4)cc3)c3c(N)ncnc32)C1`, the Potency is 11.8 µM (active) in assay [1]; 12.1 µM (active) in assay [2]; 2.35 µM (active) in assay [3]; 16.6 µM (active) in assay [4]; 18.7 µM (active) in assay [5]; 33.2 µM (active) in assay [6]. For the same molecule, the Potency in assay [7] was 23.5 µM (active); in assay [9], 11.8 µM (active); in assay [13], 5.85 µM (active); in assay [20], 9.27 µM (active). In addition, the Potency result in assay [8], in assay [19] and in [16] was “inactive” each time.

Take `Cc1ccc(C(=O)Nc2cccc(C(F)(F)F)c2)cc1-c1ccc2nc(NCCN3CCOCC3)ncc2c1`: the Potency in [1] is 5.9 µM (active); in assay [2], 9.61 µM (active); in assay [3], 5.26 µM (active); in [4], 14.8 µM (active); in assay [18] it was 7.69 µM (active); in assay [5], 7.43 µM (active). Further, the Potency in assay [6] was 5.9 µM (active); in assay [7], 14.8 µM (active); in [8], 14.8 µM (active); in assay [10], 14.8 µM (active); in assay [11], 6.57 µM (active); in assay [13] it was 14.7 µM (active). Further, the Potency in assay [14] is 9.27 µM (active); in [15], 20.8 µM (active); in assay [16] it was 13.1 µM (active).

Take `COc1cc2nccc(Oc3ccc(NC(=O)C4(C(=O)Nc5ccc(F)cc5)CC4)cc3)c2cc1OC`: the Potency in [1] is 18.7 µM (active); in assay [2], 3.41 µM (active); in [3], 9.35 µM (active); in assay [4], 1.48 µM (active); in assay [18] it was 15.3 µM (active); in assay [5], 10.5 µM (active). Further, the Potency in assay [6] is 16.6 µM (active); in assay [10], 9.35 µM (active); in [12], 18.5 µM (active); in assay [16], 1.65 µM (active). The Potency entry in [11], in [19] and in assay [20] was “inactive” throughout.

Regarding `Nc1ccccc1NC(=O)c1ccc(CNC(=O)OCc2cccnc2)cc1`, the Potency in [1] is 2.35 µM (active); in assay [2], 17.1 µM (active); in [3], 1.87 µM (active); in assay [4], 0.833 µM (active); in assay [18], 7.69 µM (active); in assay [5], 2.96 µM (active). For the same molecule, the Potency in assay [6] is 5.26 µM (active); in assay [7], 4.69 µM (active); in assay [8], 20.9 µM (active); in [9], 18.7 µM (active); in assay [10], 3.72 µM (active); in assay [11], 2.14 µM (active). For the same molecule, the Potency in [12] was 13.5 µM (active); in assay [13] it was 0.302 µM (active); in assay [14] it was 2.69 µM (active); in assay [15] it was 1.91 µM (active); in assay [20], 30.2 µM (active); in assay [16], 13.5 µM (active).

Regarding `COc1cccc2c(NCc3ccccc3)nc(-n3c(N)nc4ccccc43)nc12`, the Potency in assay [1] is 3.72 µM (active); in assay [2], 10.8 µM (active); in [3] it was 9.35 µM (active); in assay [4], 9.35 µM (active); in assay [18] it was 10.9 µM (active); in [5] it was 9.35 µM (active). Also, the Potency is 9.35 µM (active) in [7]; 14.8 µM (active) in [9]; 18.7 µM (active) in assay [10]; 7.37 µM (active) in assay [11]; 7.37 µM (active) in assay [13]; 13.1 µM (active) in assay [19]. Moreover, the Potency in assay [14] was 9.27 µM (active); in [15], 2.33 µM (active); in assay [20], 8.27 µM (active). Moreover, the Potency entry in assay [8] was “inactive”.
